“And” between values parts separate entries of the source, which are not always exact repeats. Equal entries are not always repeated. The whole screen tested about 5,500 compounds, of which about 2,000 (36%) were called active. Inconclusive results (about 18%) are left out. Rule as the data show it: active = normalized growth mostly below about 0.91 (no sharp cut-off); inconclusive = no clear call, values can overlap the other calls; inactive = mostly above about 0.92. This is one part of the list.
Test: chemical genetic growth profiling, strain panel (AID 1159580);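 also: tested at 20 µM; growth read once vehicle control cultures reached saturation at 30 °C; 1 = growth at the plate median or of vehicle wells; lower values mean less growth of the strain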
Details: growth OD

Measured: normalized growth

O=c1oc2ccccc2cc1[N+](=O)[O-]
active: S. cerevisiae deletion strains, locus YAL013W, strain DEP1, stronger effect = lower value 0.0574 | S. cerevisiae deletion strains, locus YBR229C, strain ROT2, stronger effect = lower value 0.0595 | S. cerevisiae deletion strains, locus YCL061C, strain MRC1, stronger effect = lower value 0.0567 | S. cerevisiae deletion strains, locus YDL101C, strain DUN1, stronger effect = lower value 0.0763 | S. cerevisiae deletion strains, locus YDL134C, strain PPH21, stronger effect = lower value 0.049 | S. cerevisiae deletion strains, locus YDR150W, strain NUM1, stronger effect = lower value 0.0585 | S. cerevisiae deletion strains, locus YEL061C, strain CIN8, stronger effect = lower value 0.0579 | S. cerevisiae deletion strains, locus YGR052W, strain FMP48, stronger effect = lower value 0.114 | S. cerevisiae deletion strains, locus YGR078C, strain PAC10, stronger effect = lower value 0.0524 | S. cerevisiae deletion strains, locus YGR229C, strain SMI1, stronger effect = lower value 0.0596 | S. cerevisiae deletion strains, locus YHR030C, strain SLT2, stronger effect = lower value 0.0818 and 0.0892 | S. cerevisiae deletion strains, locus YHR079C, strain IRE1, stronger effect = lower value 0.106 | S. cerevisiae deletion strains, locus YHR082C, strain KSP1, stronger effect = lower value 0.105 | S. cerevisiae deletion strains, locus YHR087W, strain rtc3, stronger effect = lower value 0.0624 | S. cerevisiae deletion strains, locus YJL095W, strain BCK1, stronger effect = lower value 0.104 | S. cerevisiae deletion strains, locus YJR043C, strain POL32, stronger effect = lower value 0.0547 | S. cerevisiae deletion strains, locus YJR066W, strain TOR1, stronger effect = lower value 0.102 | S. cerevisiae deletion strains, locus YJR075W, strain HOC1, stronger effect = lower value 0.0787 | S. cerevisiae deletion strains, locus YKL171W, strain NNK1, stronger effect = lower value 0.106 | S. cerevisiae deletion strains, locus YKL190W, strain CNB1, stronger effect = lower value 0.0491 | S. cerevisiae deletion strains, locus YKL203C, strain TOR2, stronger effect = lower value 0.0901 | S. cerevisiae deletion strains, locus YLR039C, strain RIC1, stronger effect = lower value 0.0723 | S. cerevisiae deletion strains, locus YLR058C, strain SHM2 (second series), stronger effect = lower value 0.0528 | S. cerevisiae deletion strains, locus YLR085C, strain ARP6, stronger effect = lower value 0.071 | S. cerevisiae deletion strains, locus YLR113W, strain HOG1, stronger effect = lower value 0.137 | S. cerevisiae deletion strains, locus YLR262C, strain YPT6, stronger effect = lower value 0.0758 | S. cerevisiae deletion strains, locus YML094W, strain GIM5, stronger effect = lower value 0.0733 | S. cerevisiae deletion strains, locus YMR219W, strain ESC1, stronger effect = lower value 0.0518 | S. cerevisiae deletion strains, locus YMR263W, strain SAP30, stronger effect = lower value 0.0584 | S. cerevisiae deletion strains, locus YNL153C, strain GIM3, stronger effect = lower value 0.057 | S. cerevisiae deletion strains, locus YNL183C, strain NPR1, stronger effect = lower value 0.119 | S. cerevisiae deletion strains, locus YNL207W, strain RIO2, stronger effect = lower value 0.0939 | S. cerevisiae deletion strains, locus YNL298W, strain CLA4 (second series), stronger effect = lower value 0.0711 | S. cerevisiae deletion strains, locus YNL322C, strain KRE1, stronger effect = lower value 0.0611 | S. cerevisiae deletion strains, locus YNR030W, strain Alg12, stronger effect = lower value 0.0702 | S. cerevisiae deletion strains, locus YOL006C, strain TOP1, stronger effect = lower value 0.0751 | S. cerevisiae deletion strains, locus YOR119C, strain RIO1, stronger effect = lower value 0.0989 | S. cerevisiae deletion strains, locus YOR231W, strain MKK1, stronger effect = lower value 0.106 | S. cerevisiae deletion strains, locus YPL055C, strain LGE1, stronger effect = lower value 0.0749 | S. cerevisiae deletion strains, locus YPL241C, strain CIN2, stronger effect = lower value 0.0745 | S. cerevisiae deletion strains, locus YPL256C, strain CLN2, stronger effect = lower value 0.0976 | S. cerevisiae deletion strains, locus YPR135W, strain CTF4, stronger effect = lower value 0.155 | S. cerevisiae strains, strain wild type, stronger effect = lower value 0.0506

Source: PubChem BioAssay AID1159580 (chemical genetic matrix, 2015)
